# Inconclusive results are not listed. Values without a mark were called inactive. The call rests on the fitted dose curve.
# Assay: qHTS assay to identify small molecule agonists of the AP-1 signaling pathway - cell viability counter screen (AID 1159525); further: nearly all actives have a fitted effect of over 55% in size
# Settings: ME-180 (cervical carcinoma) AP-1-bla cells viability, ATP luminescence, 5 h; series mostly up to 76.8 µM; viability change, negative = cytotoxic: at the top concentration
# From the text: National Center for Advancing Translational Sciences [NCATS]
# NIH Chemical Genomics Center [NCGC]
# U.S. Environmental Protection Agency [EPA]
# National Institutes of Environmental Health Sciences [NIEHS]
# National Toxicology Program [NTP]
# U.S. Food and Drug Administration [FDA]
# Activator protein-1 (AP-1), a transcription factor, plays an important role in tumor genesis by regulating genes involved in cell proliferation, differentiation, apoptosis, and angiogenesis. AP-1 activity is induced by a complex network of signaling pathways that involves extracellular signals, such as growth factors. The AP-1 protein complex formed from c-Fos and c-Jun binding to the AP-1 response element results in transcriptional activation of genes containing such elements within their promoter.
# Low molecular weight molecules have been discovered and developed to modulate various components of these signaling pathways, for example, MAP kinase inhibitors. However, many points of pathway modulation remain untested due to the lack of chemical probes making this signaling locus of general interest.
# Using a beta-lactamase reporter-gene under control of the AP-1 response element, a cell-based assay [CellSensor(TM) AP-1-bla ME-180 developed by Invitrogen Corp.] was used to measure EGF-induced signaling. The Tox21 10K library compounds were measured for their ability to positively modulate the action of EC50 EGF on reporter gene activity. Compounds were screened in a 15-pt titration series in 1536-well format. The cytotoxicity of the Tox21 compound library against this cell line was tested in parallel by measuring the intra cellular ATP content in the same wells.
# Tox21 Assay Protocol Summary:
# 2500 cells/5uL in Opti-MEM medium containing 0.5% dialyzed FBS, 0.1 mM NEAA, 1 mM sodium pyruvate and 10 mM HEPES was dispensed into 1536-well black wall/clear bottom plates using a Multidrop dispenser and cells were cultured at 37 degrees Celsius overnight. Next day 23 nL of compounds dissolved in DMSO, positive controls or DMSO were delivered to each well using a pin tool. The plates were incubated at 37 degrees Celsius for 5 hours. 1 uL of LiveBLAzerTM B/G FRET substrate (Solution A+B+C+D) was added to each well using a Flying Reagent Dispenser. After incubated at room temperature for 2.5 hours the plates were measured on an EnVision plate reader at Excitation 405nm, Emission1=460nm and Emission 2=530nm. The %Activity was determined from the ratio of 460nm/530nm.
# After the plates were read for Beta-Lactamase assay on Envision; 3 ul Cell Titer Glo (Promega) was added to measure the cytotoxicity and the plates were then incubated at RT in dark for 30 min. The luminescence was read on ViewLux (Perkin Elmer, Shelton, CT) using 6 sec exposure. ViewLux data was expressed as relative luminescence units.
# For primary data analysis, raw plate reads for each titration point were first normalized relative to […] EGF control (100%) and DMSO only wells (basal, 0%).
# For primary data analysis for viability assay, raw plate reads for each titration point were first normalized Tetra n-octyl ammonium bromide control (-100%) and DMSO (control, 100%).
row,Structure (SMILES),"viability change, negative = cytotoxic"
1,CC1OC1C1CCC2(C)OC2C1 (stereo not given),3.29%
2,Cc1nc(C2CCCCC2)c(-c2ccc(S(N)(=O)=O)c(F)c2)o1,-2.37% [at 35.3 µM]
3,NC(N)=NCCN1CCCCCCC1,8.04% [at 0.29 µM]
4,CC(=O)Oc1cccc(C)c1,1.24% [at 35.3 µM]
5,COc1ccnc(CS(=O)c2nc3cc(OC(F)F)ccc3[nH]2)c1OC (stereo not given),0.131%
6,C=C[Si](OC(C)=O)(OC(C)=O)OC(C)=O,-0.0493%
7,CC[N+](C)(CC)CCOC(=O)C1c2ccccc2Oc2ccccc21,8.26% [at 35.3 µM]
8,CCN1CCOCC1,-12.6%
9,Cc1nc2ccc(CN(C)c3ccc(C(=O)N[C@@H](CCC(=O)O)C(=O)O)s3)cc2c(=O)[nH]1,-10.6% [at 35.3 µM]
10,C[C@H]1C[C@H]2[C@@H]3CCC4=CC(=O)C=C[C@]4(C)[C@H]3C(=O)C[C@]2(C)[C@@]1(O)C(=O)CO,-7.22% [at 35.3 µM]
11,CC1=NN(c2cc(S(=O)(=O)O)ccc2Cl)C(=O)C1N=Nc1ccccc1 (stereo not given),-1%
12,C[N+]12CCC(CC1)C(OC(=O)C(O)(c1ccccc1)c1ccccc1)C2 (stereo not given),3.3% [at 35.3 µM]
13,C[C@@H]1CCC[C@H](C)N1,6.17% [at 35.3 µM]
14,[K+],-7.11%
15,CN(C)C(=O)Oc1cccc([N+](C)(C)C)c1,-0.681% [at 35.3 µM]
16,CN(C)CCCCCCN(C)C,6.94%
17,O=C(O)CC(C(=O)O)S(=O)(=O)O (stereo not given),2.41%
18,Nc1ccccn1,1.17%
19,CCCCCCCCCCCCCCC(=O)O,-1.37%
20,COc1c(N2CCNC(C)C2)c(F)cc2c(=O)c(C(=O)O)cn(C3CC3)c12 (stereo not given),10.8% [at 35.3 µM]

row,Structure (SMILES),"viability change, negative = cytotoxic"
1,COC(=O)C1=C(C)NC(C)=C(C(=O)OC(C)C)C1c1cccc2nonc12 (stereo not given),-9.55% [at 35.3 µM]
2,CCN[C@@H]1C[C@H](N)[C@@H](OC2OC(CN)=CCC2N)[C@H](O)[C@H]1O[C@H]1OC[C@](C)(O)[C@H](NC)[C@H]1O (stereo not given in full),0.839% [at 0.29 µM]
3,CC[C@H]1OC(=O)[C@H](C)[C@@H](O[C@H]2C[C@@](C)(OC)[C@@H](O)[C@H](C)O2)[C@H](C)[C@@H](O[C@@H]2O[C@H](C)C[C@H](N(C)C)[C@H]2O)[C@](C)(OC)C[C@@H](C)C(=O)[C@H](C)[C@@H](O)[C@]1(C)O,-6.28%
4,CC(C)CC(C)(N)C#N (stereo not given),-0.336%
5,CCCCCCC1CCC(=O)O1 (stereo not given),0.464%
6,CCC(C(=O)NC(=O)NC(C)=O)c1ccccc1 (stereo not given),-0.589% [at 35.3 µM]
7,CCOC(=O)c1cnc2c(cnn2CC)c1NN=C(C)C,-5.42% [at 35.3 µM]
8,CC(C)C1CCC(O)CC1 (stereo not given),2.27%
9,CCCCCCCCCCOc1cc2c(=O)c(C(=O)OCC)c[nH]c2cc1OCC,15.6% [at 6.97 µM]
10,CCCC[N+](C)(CCCC)CCCC,-14%
11,CC(=O)c1ccc2ccccc2c1,7.08%
12,Cc1ccccc1N=C(N)N=C(N)N,5.58%
13,C[N+](C)(CCOc1ccccc1)Cc1cccs1,-7.36% [at 35.3 µM]
14,CN1CCN(c2cc3c(nn2)Oc2ccccc2N3C)CC1,4.25% [at 15.8 µM]
15,O=C(O)CNC(=O)c1ccc(CO)o1,-2.07%
16,COc1cc(-c2ccc(=O)[nH]n2)ccc1OC(F)F,2.75% [at 35.3 µM]
17,NC(=O)NC1N=C([O][Al])NC1=O (stereo not given),-0.16% [at 35.3 µM]
18,C[N+]1(C)[C@@H]2CC(OC(=O)[C@H](CO)c3ccccc3)C[C@H]1[C@@H]1O[C@@H]12 (stereo not given in full),0.143% [at 35.3 µM]
19,COc1cccc(OC)c1C(=O)N[C@@H]1C(=O)N2[C@@H]1SC(C)(C)[C@@H]2C(=O)O,2.39% [at 35.3 µM]
20,C=COC(=O)C(C)(CC)CCC(C)C (stereo not given),-1.04%

# From PubChem BioAssay (Tox21)
